Only some compounds are listed: those with a hit (about 3% of all), similar ones and a draw of the others.
ABHD5 PLIN5 PPI: inhibitors of human ABHD5-perilipin-5 interaction; Split G. princeps luciferase complementation, luminescence, 4 h; Q00G26+Q8WTS1; inhibition, % at 4 µM; 0.78% of 360,000 active;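 active means inhibition above the mean inhibition across every tested compound plus 3 SD, cut at about 22% in these data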;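 further: 0% = DMSO only wells and the 100% control is not disclosed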
HIF-2a inh: blocks HIF-2a reporter activity; 786-0 RCC cells HIF-2a reporter, luciferase luminescence, overnight; inhibition, % at 18.8 µM; 0.72% of 360,000 active;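 active means inhibition of the luminescence signal of 40% or more relative to plate controls, in a single-dose primary screen at 18.75 µM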
Peg3 prom inh: inhibitors of Peg3 promoter | HeLa PEG-Prom luciferase reporter, luminescence, overnight | inhibition, % at 20 µM | 1.7% of 360,000 active | AID 588405;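 active means inhibition of at least 50% at 20 µM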
TRPM1 prom inh: MITF TRPM1 promoter inhibition in SK-MEL-5 cells | SK-MEL-5 TRPM1 promoter luciferase, 24 h | inhibition, % at 12.5 µM | 0.83% of 330,000 active | AID 488899;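 active means mean inhibition across replicates of 60% or more, whatever share of single replicates reaches that level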
CF NFkB inh: cystic fibrosis NF-kB activation inhibition. KKLEB NF-kB-GFP reporter, PAF-induced, GFP fluorescence overnight. inhibition, % at 5 µM. 0.86% of 360,000 active;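 active means at least 50% inhibition at 5 µM, scaled per plate between neutral and stimulator controls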;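 further: PAF is a Pseudomonas aeruginosa culture filtrate used as stimulus; plate controls were PAF-stimulated DMSO wells for no effect and unstimulated DMSO wells for full effect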
KKLEB tox: counter-screen for CF NF-kB inhibitors: cytotoxicity; KKLEB CF airway cells viability, ATPlite luminescence, overnight; hits give low values; cells stimulated with P. aeruginosa culture filtrate; activity change (cytotoxicity), % at 5 µM; 0.36% of 360,000 active;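 active means corrected activity change at or below -50% at 5 µM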
Mdm2-MdmX confirm: confirmation of inhibitors of human Mdm2/MdmX interaction, set 2 | shares compounds with HIF-2a inh | SaOS-2 split-luciferase Mdm2/MdmX complementation, luminescence | inhibition, % at 8 µM | 99% of 740 active;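 active means mean inhibition of the luminescence signal across two replicates at or above 26 percent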
HIF-2a inh conf: HIF-2a inhibition, single concentration confirmation. shares compounds with HIF-2a inh. 786-0 RCC cells, HIF-2a luciferase reporter luminescence, overnight. inhibition, % at 18.8 µM. 56% of 1,800 active. AID 651580;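 active means mean inhibition across four replicates of at least 40 percent at the single tested concentration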
HIF-1a cs: HIF-1a inhibition counter-screen for HIF-2a hits; shares compounds with HIF-2a inh; MiaPaCa-2 HIF-1a luciferase reporter, desferoxamine, overnight; inhibition, % at 18.8 µM; 72% of 1,800 active; AID 651589;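 active means mean inhibition of the reporter signal across four replicates at the single tested dose of 50% or more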
The depositor's hits bear a star; . = no result shown.

SMILES	ABHD5 PLIN5 PPI	HIF-2a inh	Peg3 prom inh	TRPM1 prom inh	CF NFkB inh	KKLEB tox	HIF-2a inh conf	HIF-1a cs	others
COC(=O)c1c(NC(=O)c2ccccc2)sc2c1CC(C)(C)NC2(C)C	14.1	-12.2	7.1	-3.3	13.3	-15.0	.	.
CCCCCNC(=O)C(c1ccc(-c2ccccc2)cc1)n1c(=O)c(-c2ccccc2)nc2ccccc21 (stereo not given)	-3.0	-61.5	.	.	.	.	.	.
Cn1nnnc1Sc1ncnc2scc(Br)c12	0.9	96.4*	103.8*	-17.4	77.7*	-42.2	65.2*	105.2*
COc1cccc(CNC(=O)COC(=O)CCS(=O)(=O)c2ccc(C)cc2)c1	6.8	7.8	12.3	2.1	-26.6	21.4	.	.
Cc1nc2cc(NC(=O)c3ccc([N+](=O)[O-])s3)ccc2s1	-4.7	67.2*	-187.5	103.8*	4.9	-12.1	74.5*	93.2*
Cc1ccc(Sc2c([N+](=O)[O-])c(=O)n(C)c3ccccc23)cc1	14.5	51.5*	44.6	20.7	2.1	-2.2	5.9	86.7*
C=C1[C@@H](O)[C@H](CC(C)C)N(Cc2ccccc2Br)S1(=O)=O	1.5	72.2*	97.1*	12.5	89.4*	-96.4*	42.1*	101.4*
CC(C)[C@H](N)C(=O)N[C@H]1CCC2C3CC=C4C[C@@H](O)CC[C@]4(C)C3CC[C@@]21C (stereo not given in full)	2.1	55.0*	91.6*	.	7.5	-71.5*	1.9	90.0*
COc1ccc(NC(C)=O)cc1S(=O)(=O)N1CCN(C/C=C/c2ccccc2)CC1	-1.4	7.9	12.9	-2.2	-19.4	5.1	.	.
O=C(O)c1ccc(NC(=S)NC(=O)c2ccc3ccccc3c2)cc1	2.7	-142.4	-172.6	-3.1	5.3	0.3	.	.
O=C(O)c1cccc(NC(=S)NC(=O)c2ccc3ccccc3c2)c1	-5.8	73.9*	24.8	39.5	-10.5	17.6	75.6*	-26.0
CC(C)(C)OC(=O)N1Cc2ccccc2C[C@H]1C(=O)NCC(=O)Nc1ccc2c(c1)OCCO2	-7.9	47.1*	39.8	-5.5	-5.2	0.1	58.0*	80.7*
CCN(CC(=O)Nc1cccc(Br)c1)Cc1nc2ccccc2c(=O)[nH]1	4.5	41.6*	24.9	-7.8	8.0	-8.5	6.5	25.7
Cc1c(CCOC(=O)CC23CC4CC(CC(C4)C2)C3)sc[n+]1CC(=O)c1ccc(Br)cc1	8.8	1.0	48.8	6.9	11.0	-8.5	.	.
COc1ccc(CNC(=O)CSc2nc3ccc(N)cc3s2)cc1	-3.3	-9.9	0.2	11.5	7.3	-2.7	.	.
COc1cc(CN(C)Cc2cccc3ccccc23)cc([N+](=O)[O-])c1O	-3.9	14.4	8.7	-0.6	-10.9	2.8	.	.
COc1ccc(/C=N/n2cnc3c([nH]c4ccc(F)cc43)c2=O)cc1CN1CCCC1	1.3	10.3	91.1*	86.3*	6.2	0.0	.	.	Mdm2-MdmX confirm=100.5*
COc1cc(C(CCN2CCCC2)c2c(OC)cc(OC)c3c(C)cc(=O)oc23)cc(OC)c1OC (stereo not given)	2.8	-2.2	4.8	.	-0.5	-17.7	.	.
CSc1ncccc1C(=O)N1CCN(S(=O)(=O)c2ccccc2)CC1	-5.0	4.6	1.9	-3.6	3.0	-4.6	.	.
COCCNC(=O)c1c[nH]c2ccc(S(=O)(=O)N3CCc4ccccc43)cc2c1=O	1.3	46.8*	51.0*	44.3	-0.1	14.7	17.8	92.6*
CCCCCCCCCCCCCCCC[n+]1ccc(C(N)=O)cc1	21.0	79.8*	98.4*	18.4	62.6*	-69.0*	53.2*	99.9*	Mdm2-MdmX confirm=100.2*
Oc1cc(-c2ccncc2)cc2cccnc12	8.1	15.4	19.6	.	34.5	-38.1	.	.	Mdm2-MdmX confirm=100.7*
Cc1ccc(C(=O)NC(C#N)=C(Cl)Cl)cc1	.	.	.	.	.	.	.	.	Mdm2-MdmX confirm=103.2*
O=C(COC(=O)c1nc(Cl)c(Cl)c(Cl)c1Cl)NCc1ccccc1	13.2	69.6*	92.5*	49.6	30.6	3.2	17.7	-19.5
CCOC(=O)C1(CCCc2ccccc2)CCN(C(=O)C2=C(C)OCCO2)CC1	-0.9	-1.1	13.2	2.0	-8.1	4.6	.	.
SMILES	ABHD5 PLIN5 PPI	HIF-2a inh	Peg3 prom inh	TRPM1 prom inh	CF NFkB inh	KKLEB tox	HIF-2a inh conf	HIF-1a cs	others
C[C@@H]1CC[C@@]2(O[C@@H](CCO)C[C@@H](O)[C@@H]2O)O1	3.1	-2.0	-16.8	-1.0	4.5	-0.4	.	.
COC(=O)c1ccc(N(CC(=O)NC2CCCC2)C(=O)c2ccc(C)s2)cc1	-1.5	-3.7	3.4	0.2	8.4	-12.9	.	.
N#CC(c1cccc(Cl)c1)c1ccc2c(C(F)(F)F)cc(C(F)(F)F)nc2n1 (stereo not given)	-3.6	14.2	56.9*	74.0*	52.7*	-60.2*	.	.	Mdm2-MdmX confirm=101.7*
O=C(NC1CCCC1)C(c1ccccc1)n1c(CSCCOc2ccccc2)nc2ccccc21 (stereo not given)	-4.2	64.8*	.	.	.	.	79.3*	66.5*
CCN(CC)S(=O)(=O)c1ccc(N2CCOCC2)c(NC(=O)c2cccc3ccccc23)c1	2.1	10.8	34.2	9.8	-11.4	5.3	.	.
CC(C)Cc1nc2oc3c(Cl)ncnc3c2c2c1CCCC2	9.0	75.1*	113.1*	3.2	22.2	-2.1	45.1*	99.6*
COc1cc(CNCCN2CCOCC2)ccc1OCc1cccc(Cl)c1	9.8	-12.5	-3.1	-21.5	-3.9	-4.6	.	.
O=C1CC(c2ccc(O)c(O)c2)Oc2cc(O)cc(O)c21 (stereo not given)	6.6	-43.0	-19.3	-14.0	18.4	-8.4	.	.
O=C(NC1CCN(Cc2ccccc2)CC1)c1cccc(Br)c1	-7.2	14.8	10.7	8.7	-13.1	9.6	.	.
Cc1cc(C)nc(SCc2ccc(C(=O)NNC(=O)Nc3cccc(Cl)c3)cc2)n1	1.3	89.8*	75.1*	9.2	39.8	-8.2	49.6*	104.8*
COc1ccccc1C(=O)NC(=O)COC(=O)c1nc2nc(C)cc(C)n2n1	8.7	9.0	-4.0	1.8	23.6	2.9	.	.
COc1cc2nc(N3CCN(c4cc(C)ccc4C)CC3)nc(N)c2cc1OC	10.5	38.7*	101.7*	11.9	3.4	-47.2	-9.1	102.4*	Mdm2-MdmX confirm=102.7*
O=C(C1CCN(S(=O)(=O)c2ccc(Cl)cc2)CC1)N1CCN(c2ccccn2)CC1	-11.5	9.8	15.8	-0.4	1.0	-9.1	.	.
COc1ccc([N+](=O)[O-])cc1N(CC1CO1)S(=O)(=O)c1ccc(C)cc1 (stereo not given)	-3.7	6.3	9.1	9.2	3.6	-4.5	.	.
